Data as given in PubChem BioAssay AID1159580 (chemical genetic matrix, 2015).
In all, about 5,500 compounds went through this assay and about 2,000 (36%) were called active. Roughly 18% stayed inconclusive and do not appear here. Cut-off read from the data, not from the text of the source: active = normalized growth mostly below about 0.91 (no sharp cut-off); inconclusive = no clear call, values can overlap the other calls; inactive = mostly above about 0.92. The list shows a part of the results.

Assay: chemical genetic growth profiling, strain panel (AID 1159580);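 note: tested at 20 µM; growth read once vehicle control cultures reached saturation at 30 °C; 1 = growth at the plate median or of vehicle wells; lower values mean less growth of the strain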
Conditions: S. cerevisiae deletion strains, growth OD

Measured: normalized growth

Oc1ccc2c(c1)O[C@H](c1ccc(O)c(O)c1)[C@@H](O)C2
inactive: locus YAL013W, strain DEP1, active compounds read low 1.03 | locus YAL021C, strain ccr4, active compounds read low 1.02 | locus YAL026C, strain drs2, active compounds read low 1.03 | locus YAL030W, strain snc1, active compounds read low 1.02 | locus YBL061C, strain skt5, active compounds read low 1.04 | locus YBR009C, strain hhf1, active compounds read low 1.03 | locus YBR021W, strain FUR4, active compounds read low 1.04 | locus YBR023C, strain chs3, active compounds read low 1.03 | locus YBR171W, strain sec66, active compounds read low 1.03 | locus YBR229C, strain ROT2, active compounds read low 1.03 | locus YBR231C, strain swc5, active compounds read low 1.03 | locus YBR279W, strain paf1, active compounds read low 1.02 | locus YCL011C, strain gbp2, active compounds read low 1.02 | locus YCL016C, strain dcc1, active compounds read low 1.02 | locus YCL029C, strain bik1, active compounds read low 1.02 | locus YCL061C, strain MRC1, active compounds read low 1.02 | locus YCL069W, strain vba3, active compounds read low 1.03 | locus YCR088W, strain abp1, active compounds read low 1.02 | locus YDL005C, strain med2, active compounds read low 1.02 | locus YDL035C, strain GPR1, active compounds read low 1.07 | locus YDL040C, strain nat1, active compounds read low 1.03 | locus YDL074C, strain BRE1, active compounds read low 1.08 | locus YDL101C, strain DUN1, active compounds read low 1.03 | locus YDL134C, strain PPH21, active compounds read low 1.05 | locus YDL185W, strain tfp1, active compounds read low 0.989 | locus YDL192W, strain arf1, active compounds read low 1.03 | locus YDR001C, strain nth1, active compounds read low 1.03 | locus YDR069C, strain doa4, active compounds read low 1.03 | locus YDR101C, strain arx1, active compounds read low 1 | locus YDR137W, strain rgp1, active compounds read low 1.01 | locus YDR150W, strain NUM1, active compounds read low 1.03 | locus YDR159W, strain sac3, active compounds read low 1.04 | locus YDR162C, strain NBP2, active compounds read low 1.04 | locus YDR195W, strain ref2 0.991 | locus YDR297W, strain sur2, active compounds read low 1.03 | locus YDR318W, strain mcm21, active compounds read low 1.01 | locus YDR334W, strain swr1, active compounds read low 1.04 | locus YDR335W, strain msn5, active compounds read low 1.03 | locus YDR388W, active compounds read low 0.992 | locus YDR392W, strain spt3, active compounds read low 1.03 | locus YDR502C, strain sam2, active compounds read low 0.993 | locus YEL003W, strain gim4, active compounds read low 1.03 | locus YEL037C, strain rad23, active compounds read low 1.02 | locus YEL061C, strain CIN8 (second series), active compounds read low 1.03 | locus YEL061C, strain CIN8, active compounds read low 1.03 | locus YER015W, strain faa2, active compounds read low 1.02 | locus YER016W, strain bim1, active compounds read low 1.02 | locus YER110C, active compounds read low 1.02 | locus YER111C, strain swi4, active compounds read low 1.03 | locus YER155C, strain BEM2 (second series), active compounds read low 1.03 | locus YER155C, strain BEM2, active compounds read low 1.03 | locus YER167W, strain BCK2, active compounds read low 1.03 | locus YFR010W, strain ubp6, active compounds read low 1.02 | locus YGL078C, strain dbp3, active compounds read low 1.01 | locus YGL086W, strain mad1, active compounds read low 0.997 | locus YGL167C, strain pmr1, active compounds read low 1.02 | locus YGL173C, strain kem1, active compounds read low 1.04 | locus YGL227W, strain vid30, active compounds read low 1.03 | locus YGL240W, strain doc1, active compounds read low 1.03 | locus YGL248W, strain PDE1, active compounds read low 1.06 | locus YGL253W, strain hxk2, active compounds read low 1.02 | locus YGR078C, strain PAC10, active compounds read low 1.04 | locus YGR135W, strain pre9, active compounds read low 1.01 | locus YGR252W, strain gcn5, active compounds read low 0.989 | locus YHR013C, strain ard1, active compounds read low 1.02 | locus YHR027C, strain rpn1, active compounds read low 1.02 | locus YHR030C, strain SLT2, active compounds read low 1.03 | locus YHR079C, strain IRE1 (second series), active compounds read low 1 | locus YHR094C, strain hxt1, active compounds read low 0.99 | locus YHR129C, strain ARP1, active compounds read low 1.03 | locus YHR142W, strain chs7, active compounds read low 1.04 | locus YHR200W, strain rpn10, active compounds read low 1 | locus YIL066C, strain RNR3, active compounds read low 1.04 | locus YIL073C, strain SPO22, active compounds read low 1.1 | locus YIL125W, strain kgd1, active compounds read low 1.02 | locus YIR030C, strain dcg1, active compounds read low 1 | locus YJL092W, strain hpr5, active compounds read low 1.02 | locus YJL095W, strain BCK1 (second series), active compounds read low 1.03 | locus YJL095W, strain BCK1, active compounds read low 1.08 | locus YJL115W, strain asf1, active compounds read low 1.02 | locus YJL129C, strain trk1, active compounds read low 1.04 | locus YJL134W, strain LCB3, active compounds read low 1.03 | locus YJL154C, strain vps35, active compounds read low 1.02 | locus YJL164C, strain tpk1, active compounds read low 1.03 | locus YJL166W, strain qcr8, active compounds read low 1.03 | locus YJL168C, strain set2, active compounds read low 1.01 | locus YJL187C, strain SWE1 (second series), active compounds read low 1.04 | locus YJL187C, strain SWE1, active compounds read low 1.03 | locus YJR043C, strain POL32, active compounds read low 1.06 | locus YKL009W, strain mrt4, active compounds read low 1.01 | locus YKL068W, active compounds read low 0.988 | locus YKL085W, strain MDH1 (second series), active compounds read low 1.01 | locus YKL085W, strain MDH1, active compounds read low 1.01 | locus YKL160W, strain elf1, active compounds read low 1.02 | locus YKL190W, strain CNB1, active compounds read low 1.03 | locus YKR001C, strain vps1, active compounds read low 1.04 | locus YKR026C, strain gcn3, active compounds read low 1.02 | locus YKR091W, strain srl3, active compounds read low 1.03 | locus YLL001W, strain dnm1, active compounds read low 1.02 | locus YLL026W, active compounds read low 1.03 | locus YLL041C, strain sdh2, active compounds read low 1.03 | locus YLR027C, strain aat2, active compounds read low 1.02 | locus YLR039C, strain RIC1, active compounds read low 1.23 | locus YLR058C, strain SHM2, active compounds read low 1.04 | locus YLR102C, strain apc9, active compounds read low 0.992 | locus YLR221C, strain rsa3, active compounds read low 1.02 | locus YLR258W, strain gsy2, active compounds read low 1.03 | locus YLR262C, strain YPT6 (second series), active compounds read low 1.04 | locus YLR262C, strain YPT6, active compounds read low 1.25 | locus YLR268W, strain sec22, active compounds read low 1.02 | locus YLR320W, strain mms22, active compounds read low 1.05 | locus YLR330W, strain CHS5, active compounds read low 1.03 | locus YLR342W, strain FKS1, active compounds read low 1.03 | locus YLR357W, strain rsc2, active compounds read low 1.06 | locus YLR370C, strain arc18, active compounds read low 1.04 | locus YLR371W, strain rom2, active compounds read low 1.02 | locus YLR384C, strain iki3, active compounds read low 1.03 | locus YLR418C, strain cdc73, active compounds read low 1.03 | locus YML016C, strain PPZ1, active compounds read low 1.03 | locus YML032C, strain rad52, active compounds read low 1.01 | locus YML120C, strain ndi1, active compounds read low 1.03 | locus YML124C, strain tub3, active compounds read low 1.01 | locus YMR058W, strain fet3, active compounds read low 1.02 | locus YMR078C, strain ctf18, active compounds read low 0.992 | locus YMR125W, strain sto1, active compounds read low 1.02 | locus YMR129W, active compounds read low 1.03 | locus YMR205C, strain PFK2, active compounds read low 1.06 | locus YMR223W, strain ubp8, active compounds read low 0.999 | locus YMR231W, strain pep5, active compounds read low 1.01 | locus YMR307W, strain GAS1, active compounds read low 1.2 | locus YNL067W, strain RPL9B, active compounds read low 1.02 | locus YNL071W, strain lat1, active compounds read low 1.05 | locus YNL153C, strain GIM3, active compounds read low 1.04 | locus YNL209W, strain ssb2, active compounds read low 1.01 | locus YNL233W, strain BNI4, active compounds read low 1.04 | locus YNL248C, strain rpa49, active compounds read low 1.03 | locus YNL250W, strain rad50, active compounds read low 1.01 | locus YNL271C, strain bni1, active compounds read low 1.03 | locus YNL298W, strain CLA4, active compounds read low 1.01 | locus YNL307C, strain MCK1, active compounds read low 1.01 | locus YNL322C, strain KRE1 (second series), active compounds read low 1.02 | locus YNR049C, strain mso1, active compounds read low 1.03 | locus YNR052C, strain pop2, active compounds read low 1 | locus YOL012C, strain htz1 0.833 | locus YOL147C, strain pex11, active compounds read low 0.996 | locus YOR001W, strain rrp6, active compounds read low 1.03 | locus YOR061W, strain CKA2, active compounds read low 1.04 | locus YOR069W, strain VPS5, active compounds read low 1.03 | locus YOR070C, strain gyp1, active compounds read low 1.03 | locus YOR080W, strain dia2, active compounds read low 1.02 | locus YOR083W, strain WHI5, active compounds read low 1.02 | locus YOR106W, strain vam3, active compounds read low 1.03 | locus YOR136W, strain idh2, active compounds read low 0.996 | locus YOR144C, strain elg1, active compounds read low 0.992 | locus YOR184W, strain ser1, active compounds read low 1.05 | locus YOR265W, strain rbl2, active compounds read low 1.03 | locus YOR270C, strain vph1, active compounds read low 1.06 | locus YOR290C, strain snf2, active compounds read low 1.05 | locus YOR316C, strain cot1, active compounds read low 0.999 | locus YPL051W, strain arl3, active compounds read low 1.01 | locus YPL078C, strain atp4, active compounds read low 1.02 | locus YPL106C, strain sse1, active compounds read low 0.998 | locus YPL240C, strain hsp82, active compounds read low 1.02 | locus YPR119W, strain clb2, active compounds read low 0.996 | locus YPR141C, strain kar3, active compounds read low 1.01 | locus YPR163C, strain tif3, active compounds read low 0.999 | locus YPR167C, strain met16, active compounds read low 0.996 | strain wtn01, active compounds read low 1.02
